Structures are written as SMILES. Unmarked numbers belong to inactive results. Active and inactive are the calls of the source. Unless noted, how the calls were made is not given here.

From PubChem BioAssay come the findings set out here.

The first experiment is described as follows: P. aeruginosa biofilm formation inhibitors, primary screen, PAO1 strain, BacTiter-Glo luminescence, LB-PBS (AID 1144). The note with it: 12 h, higher = more signal.
Regarding `CCCCCCCCCCC(O)C1C=CC2C(=O)NC(=O)C2N1Nc1ccc(Cl)cc1Cl` (stereo not drawn), the z-score was -0.0821.
On to `C=CC1c2cc(O)c(OC)cc2CCN1Cc1cccc(OC(F)(F)F)c1` (stereo not drawn), for which the z-score was 0.0435.
Still for that read-out and setting: in the case of `CC(C)[Si](C#C[Si](C(C)C)(C(C)C)C(C)C)(O[C@H](C)c1cn(Cc2ccccc2)nn1)C(C)C` it was -0.324.
`O=C1O[C@H](c2ccccc2)[C@H](c2ccccc2)N2[C@H]1[C@@H](C(=O)NC[C@H](O)c1ccccc1)[C@]1(C(=O)Nc3ccc(C#CC4=CCCCC4)cc31)[C@H]2c1ccccc1OCCO`: the z-score was -0.297.
Consider `COc1ccc(-c2cc3c(c(Cc4ccccc4)n2)[Si](C(C)C)(C(C)C)OC3)cn1`, for which the z-score was 0.2.
On the same count and under the same terms, then `C=CCC(OC(C)=O)[C@@H]1[C@@H](N(Cc2ccc(-c3cccc(C(F)(F)F)c3)o2)C(=O)Cc2ccc(OC)cc2)c2cc(OCCCO)ccc2N1C(=O)c1ccc2ccccc2c1` (stereo partly drawn), with -1; and `CCC(CC)C(O)C1C=CC2C(=O)N(c3ccccc3)C(=O)C2N1Nc1ccccc1` (stereo not drawn), with -1.63; and `CN1C(=O)C2C=CC(C(O)c3c(F)cccc3Cl)N(NC(=O)OC(C)(C)C)C2C1=O` (stereo not drawn), with 0.232.
With `C=C[C@H](C)[C@@H](OC(=O)Nc1ccc(SC)cc1)c1ccc(O)c2ccccc12`, the z-score was -0.492.
The same measure, in the same setting: in the case of `COc1ccccc1CN1C(=O)c2ccccc2[C@@H](C(=O)NCc2ccccc2)[C@@H]1c1ccc(CO)cc1` it was 1.29; in that of `O=C1OCC=C[C@H]2OC34C=CCN(Cn5nnc6ccccc65)C(=O)[C@H]3N(CCCCCO)C(=O)[C@@H]4[C@@H]12` (stereo partly drawn), -1.03.
Same read-out and setting: then `Cc1ccc(S[C@]2(C(=O)NCC(C)C)CC(=O)N(Cc3cc(C(F)(F)F)cc(C(F)(F)F)c3)[C@@H]2c2ccc(CO)cc2)cc1`, with -0.846.
Still for that read-out and setting: then `CS(=O)(=O)CCOC(=O)C1=CC(CCCO)=CC(C2CC2)N(Cc2cc3c(cc2Br)OCO3)C=C1C(=O)OCCS(C)(=O)=O` (stereo not drawn), with -0.453; and `C=CCOC(=O)[C@H]1[C@@H]2C(=O)O[C@@H](c3ccccc3)[C@@H](c3ccccc3)N2[C@@H](c2ccc(OCCOC(=O)[C@H]3C[C@H]4C(=O)N[C@@H](CCCCN(C)C)C(=O)N4[C@H]3c3cccc(OCCO)c3)cc2)[C@]12C(=O)Nc1ccc(I)cc12`, with 0.772; and `COc1ccc([Si](C)(C)[C@H]2[C@H](CC(=O)N3CCC[C@H]3CO)O[C@@]3(C(=O)N(Cc4cccc(N5CCOC5=O)c4)c4ccccc43)[C@@H]2C)cc1`, with 0.621.
In the case of `O=C1OCCC=C[C@H]2OC34C=CCN(c5ccc(Cl)cc5)C(=O)[C@H]3N(CCCO)C(=O)[C@@H]4C12` (stereo partly drawn), the z-score was -0.925.
Still for that read-out and setting: then `COc1ccc(C(O)C2C=CC3C(=O)N(C)C(=O)C3N2N(c2ccccc2)c2ccccc2)c2ccccc12` (stereo not drawn), with -0.347.
As for `COCC(=C=CC[C@H](O)c1cccc(OCCO)c1)CCO`, the z-score was -0.833.
Consider `CC[C@@H]1C=C(C(=O)O)[C@H](c2ccc(C)cc2)N1S(=O)(=O)c1ccc(C)cc1`, for which the z-score is -0.498.
Same read-out and setting: then `O=C1NC(=O)C2C1C=CC(C(O)C1CC=CCC1)N2Nc1ccccn1` (stereo not drawn), with -0.893.
The same measure, in the same setting: in the case of `COc1ccc(C(=O)Nc2cccc(CN3C(=O)[C@]4(O[C@H](CCn5cc(CCO)nn5)[C@@H]([Si](C)(C)c5ccc(OC)cc5)[C@@H]4C)c4ccccc43)c2)cc1` it was -0.0511; in that of `CS(=O)(=O)CCOC(=O)C1=CC(CCCO)=CC(c2ccc(CN3CCCC3)cc2)N(Cc2cccc(OC(F)(F)F)c2)C=C1C(=O)OCCS(C)(=O)=O` (stereo not drawn), 4.41.
On to `COC(=O)c1c2oc(c1C(=O)OC)C(=O)N[C@@H](C(C)C)Cn1cc(nn1)C1(CCCCC1)NC(=O)N[C@H](CO)CC2`, for which the z-score was -0.377.
The same measure, in the same setting: then `O=C1O[C@@H](c2ccccc2)[C@@H](c2ccccc2)N2[C@@H](c3ccc(OCCO)cc3)[C@]3(C(=O)Nc4ccc(C#CCCO)cc43)[C@@H](C(=O)NC[C@H](O)c3ccccc3)[C@H]12`, with -0.703; and `CC(c1ccccc1)C(O)C1C=CC2C(=O)N(c3ccccc3)C(=O)C2N1Nc1ccccc1` (stereo not drawn), with -0.626; and `CC1CC/C=C\[C@H]2OC34C=CCN(Cc5ccccc5)C(=O)[C@H]3N(C(C)CO)C(=O)[C@@H]4C2C(=O)O1` (stereo partly drawn), with 0.647.

Another experiment is described as follows: CREB reporter modulators without forskolin, primary screen, cell-based, PC12, CRE-LacZ reporter, unstimulated (AID 1145). The note with it: no forskolin, luminescence, 4.5 h, higher = more signal, called active from +8 up or from −8 down.
Take `COc1ccc([Si](C)(C)[C@@H]2[C@@H](CCO)O[C@]3(C(=O)N(Cc4cccc(N5CCOC5=O)c4)c4ccccc43)[C@H]2C)cc1`: the z-score is 8.62 (active).
The same measure, in the same setting: then `CCOC(=O)C1=CC[C@H]2C(=O)N(c3ccccc3)C(=O)[C@@H]12`, with 0.836.
Take `CCOC(=O)C[C@H]1[C@H](OC(=O)c2ccc(C(=O)c3ccccc3)cc2)[C@@H](NC(=O)Cc2ccc(OC)cc2)c2cc(OCCCO)ccc2N1C(=O)c1ccc2ccccc2n1`: the z-score is 0.745.
With `COC(=O)[C@@]1(Cc2ccc(F)cc2)[C@H]2c3cc(C(=O)N(C)C)n(Cc4cc(C)n(C)n4)c3C[C@H]2CN1C(=O)c1ccccc1`, the z-score is 0.779.
Same read-out and setting: then `CCCC[C@@H]1C[C@H]1[C@@H](NC(=O)c1cccnc1)c1ccc(Cl)cc1`, with -0.368; and `[N-]=[N+]=Nc1ccccc1C[C@@]1(C(=O)N2CCCCC2)N=C(c2ccc(OCCCO)cc2)O[C@@H]1c1ccccc1N=[N+]=[N-]`, with 0.801.
On the same count and under the same terms, then `C=CCC(OC(C)=O)[C@@H]1[C@@H](N(Cc2ccc(-c3cccc(C(F)(F)F)c3)o2)C(=O)c2cccc3ccccc23)c2cc(OCCCO)ccc2N1C(=O)Cc1ccc2ccccc2c1` (stereo partly drawn), with 0.307; and `CCCCN1CC=CC23O[C@@H]4C=CCOC(=O)[C@@H]4[C@H]2C(=O)N(CCCCCCO)[C@@H]3C1=O` (stereo partly drawn), with -0.0899; and `O=C1C2C=CC(C(O)C=Cc3ccc([N+](=O)[O-])cc3)N(n3cnnc3)C2C(=O)N1Cc1ccccc1` (stereo not drawn), with -0.368.
On the same count and under the same terms, then `O=C1[C@H]2C=C(Br)[C@H](C[C@@H]2OCCCCCCO)[C@@]12CO2`, with 0.577; and `CCCCCCCCCCC(O)C1C=CC2C(=O)NC(=O)C2N1Nc1ccc(Cl)cc1Cl` (stereo not drawn), with -0.136; and `C=CC1c2cc(O)c(OC)cc2CCN1Cc1cccc(OC(F)(F)F)c1` (stereo not drawn), with -0.527.
Consider `CC(C)[Si](C#C[Si](C(C)C)(C(C)C)C(C)C)(O[C@H](C)c1cn(Cc2ccccc2)nn1)C(C)C`, for which the z-score was -0.0848.
Still for that read-out and setting: then `O=C1O[C@H](c2ccccc2)[C@H](c2ccccc2)N2[C@H]1[C@@H](C(=O)NC[C@H](O)c1ccccc1)[C@]1(C(=O)Nc3ccc(C#CC4=CCCCC4)cc31)[C@H]2c1ccccc1OCCO`, with -0.0784; and `COc1ccc(-c2cc3c(c(Cc4ccccc4)n2)[Si](C(C)C)(C(C)C)OC3)cn1`, with -0.141; and `C=CCC(OC(C)=O)[C@@H]1[C@@H](N(Cc2ccc(-c3cccc(C(F)(F)F)c3)o2)C(=O)Cc2ccc(OC)cc2)c2cc(OCCCO)ccc2N1C(=O)c1ccc2ccccc2c1` (stereo partly drawn), with -0.0247.
Same read-out and setting: then `CCC(CC)C(O)C1C=CC2C(=O)N(c3ccccc3)C(=O)C2N1Nc1ccccc1` (stereo not drawn), with 1.01.
On the same count and under the same terms, then `CN1C(=O)C2C=CC(C(O)c3c(F)cccc3Cl)N(NC(=O)OC(C)(C)C)C2C1=O` (stereo not drawn), with 0.622.
As to `C=C[C@H](C)[C@@H](OC(=O)Nc1ccc(SC)cc1)c1ccc(O)c2ccccc12`, the z-score is -0.505.
Still for that read-out and setting: in the case of `COc1ccccc1CN1C(=O)c2ccccc2[C@@H](C(=O)NCc2ccccc2)[C@@H]1c1ccc(CO)cc1` it was 0.648.
Consider `O=C1OCC=C[C@H]2OC34C=CCN(Cn5nnc6ccccc65)C(=O)[C@H]3N(CCCCCO)C(=O)[C@@H]4[C@@H]12` (stereo partly drawn), for which the z-score is -0.623.
As to `Cc1ccc(S[C@]2(C(=O)NCC(C)C)CC(=O)N(Cc3cc(C(F)(F)F)cc(C(F)(F)F)c3)[C@@H]2c2ccc(CO)cc2)cc1`, the z-score is -0.0781.
As for `CS(=O)(=O)CCOC(=O)C1=CC(CCCO)=CC(C2CC2)N(Cc2cc3c(cc2Br)OCO3)C=C1C(=O)OCCS(C)(=O)=O` (stereo not drawn), the z-score is -0.0424.
Still for that read-out and setting: then `C=CCOC(=O)[C@H]1[C@@H]2C(=O)O[C@@H](c3ccccc3)[C@@H](c3ccccc3)N2[C@@H](c2ccc(OCCOC(=O)[C@H]3C[C@H]4C(=O)N[C@@H](CCCCN(C)C)C(=O)N4[C@H]3c3cccc(OCCO)c3)cc2)[C@]12C(=O)Nc1ccc(I)cc12`, with -0.671; and `COc1ccc([Si](C)(C)[C@H]2[C@H](CC(=O)N3CCC[C@H]3CO)O[C@@]3(C(=O)N(Cc4cccc(N5CCOC5=O)c4)c4ccccc43)[C@@H]2C)cc1`, with 0.395.
Same read-out and setting: then `O=C1OCCC=C[C@H]2OC34C=CCN(c5ccc(Cl)cc5)C(=O)[C@H]3N(CCCO)C(=O)[C@@H]4C12` (stereo partly drawn), with -0.35; and `COc1ccc(C(O)C2C=CC3C(=O)N(C)C(=O)C3N2N(c2ccccc2)c2ccccc2)c2ccccc12` (stereo not drawn), with 0.246.
As to `COCC(=C=CC[C@H](O)c1cccc(OCCO)c1)CCO`, the z-score was 0.0281.
In the case of `CC[C@@H]1C=C(C(=O)O)[C@H](c2ccc(C)cc2)N1S(=O)(=O)c1ccc(C)cc1`, the z-score was -0.527.
On to `O=C1NC(=O)C2C1C=CC(C(O)C1CC=CCC1)N2Nc1ccccn1` (stereo not drawn), for which the z-score is -0.329.
Turning to `COc1ccc(C(=O)Nc2cccc(CN3C(=O)[C@]4(O[C@H](CCn5cc(CCO)nn5)[C@@H]([Si](C)(C)c5ccc(OC)cc5)[C@@H]4C)c4ccccc43)c2)cc1`, the z-score is 0.963.
On the same count and under the same terms, then `CS(=O)(=O)CCOC(=O)C1=CC(CCCO)=CC(c2ccc(CN3CCCC3)cc2)N(Cc2cccc(OC(F)(F)F)c2)C=C1C(=O)OCCS(C)(=O)=O` (stereo not drawn), with 4.56.
